In PubChem BioAssay AID1259309 (ICCB-Longwood Screening Facility, Harvard Medical School, 2017):
“And” between values parts separate entries of the source, which are not always exact repeats. Equal values may be shown once. About 1,800 (0.55%) of roughly 330,000 compounds were called active. The full list was thinned out, with actives kept by preference. Unmarked numbers belong to inactive results. Rule as the data show it: active = growth inhibition above about 68%; inactive = the rest.

Assay: growth inhibition of ugtP-null S. aureus, primary screen, RN4220 ugtP deletion, OD600 (AID 1259309);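 also: plate controls were untreated wells for no effect and antibiotic for full effect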
Conditions: 16 h, active compounds read high
`Cc1ccc(C(=O)NCC(=O)NN=Cc2cccs2)cc1[N+](=O)[O-]` gave a growth inhibition of 4.96%. `Cc1ccc(NC(=S)NN=C2CC(C)(C)Oc3ccc(O)cc32)cc1` showed a growth inhibition of -1.6%. `CCn1c(SCCC(C)C)nnc1-c1c[nH]c2ccccc12` showed a growth inhibition of -3.66%. For `CC1=NOC(=O)C1=Cc1ccc(-c2ccc(Cl)c(C(=O)O)c2)o1`, the growth inhibition was 2.05%. In the case of `CCCC1CCCCC=CCCCC(=O)OCCN1C(=O)OC(C)(C)C` (stereo not drawn), the growth inhibition is reported as -29.8% and -2.83%. For `Cc1cccc(NC(=S)Nc2ccc(Cl)c(Cl)c2)c1`, the growth inhibition was 98.9% (active). Work on `CC1COc2ccccc2N1C(=O)c1ccc(F)cc1` (stereo not drawn) yielded a growth inhibition of -0.431%. `O=C(NC(=S)Nc1ccccc1N1CCCCC1)c1ccc(F)cc1` gave a growth inhibition of 59.3%. `O=C(COC(=O)c1ccc([N+](=O)[O-])cc1Cl)NC(=O)c1ccccc1` gave a growth inhibition of -1.26%. Work on `COc1cc(OC)c(S(=O)(=O)Nc2ccccc2C(=O)O)cc1S(=O)(=O)Nc1ccccc1C(=O)O` yielded a growth inhibition of 7.58%. With `CCCc1c(C(=O)NN=Cc2ccncc2)nnn1-c1nonc1N` the growth inhibition was -1.92%. `Cc1ccc(C(=O)NCCN2C3=NCC(Cc4ccc(O)cc4)N3CC2Cc2ccc(O)cc2)cc1Br` (stereo not drawn) gave a growth inhibition of -5.82%. In the case of `CCCCCn1c(=O)c(C(=O)NCc2ccccc2)c(O)c2ccccc21`, the growth inhibition is reported as 44.1%. For `CON=CCC(=O)c1cnc(-c2ccc(Cl)cc2)s1`, the growth inhibition was 87.5% (active). In the case of `Cc1ccsc1C=NNC(=O)c1ccncc1`, the growth inhibition is reported as -0.727%. In the case of `CCC(=O)Nc1cccc(C2=NOC3(C2)CC(C(N)=O)N(C(=O)COc2ccc(Cl)cc2)C3)c1` (stereo not drawn), the growth inhibition is reported as 3.89%. Work on `Cc1nc2c(-c3ccccc3)c(C)[nH]n2c(=O)c1Cl` yielded a growth inhibition of 3.35%. With `COc1cc(NC(=O)c2ccccc2NS(=O)(=O)c2ccc(Cl)s2)cc(OC)c1` the growth inhibition was 88% (active). For `COc1ccc(CS(=O)/C(Cl)=C(/Cl)C(=O)Nc2ccc(OC)nc2)cc1` (stereo not drawn), the growth inhibition was 15.9%. `CC(=O)c1cnc(-c2ccccc2)s1` showed a growth inhibition of -8.03%. Molecule `Cc1nn(-c2ccccc2)c(Cl)c1C=NO` has a growth inhibition of -0.481%. `COc1ccc(C=NNC(=O)CCc2n[nH]c(=O)[nH]c2=O)cc1OC` showed a growth inhibition of -0.0548%. Work on `O=C(NN=Cc1cccs1)c1cnccn1` yielded a growth inhibition of 1.82%. For `CC1CCCC(C)N1N=Cc1ccc([N+](=O)[O-])cc1` (stereo not drawn), the growth inhibition was 18%. In the case of `CCOc1ccc(-c2nnc3ccc(SC)nn23)cc1`, the growth inhibition is reported as 0.868%. With `O=C(NCc1ccc2c(c1)OCO2)c1c(-c2ccsc2)sc2ccccc12` the growth inhibition was 13.5%. Molecule `COc1cc(C=Nn2c(C)nc3ccccc3c2=O)ccc1O` has a growth inhibition of 2.48%. In the case of `CC(C)(C)Oc1ncc(Br)c(OC(C)(C)C)n1`, the growth inhibition is reported as 2.82%. For `NC1=NCC(Cc2ccc(O)cc2)N1CCc1cccc(F)c1` (stereo not drawn), the growth inhibition was 4.31% and -0.973%. In the case of `NCCCCC(C(=O)N1CCNCC1)n1cc(CCC(=O)O)nn1` (stereo not drawn), the growth inhibition is reported as 3.28%. `CCOC1OC(C(=O)N2CCOCC2)=CC(c2ccc3c(c2)OCO3)C1CCCO` (stereo not drawn) gave a growth inhibition of 2.32%. `COc1ccc(CNC(=O)Cc2ccc(-c3ccccc3)cc2)cc1OC` gave a growth inhibition of -1.11%. With `COc1cc(C(=O)NCC(=O)NN=C(C)Cc2ccccc2)cc(OC)c1OC` the growth inhibition was 1.68%. Molecule `Cc1ccc(C(=O)NNC(=O)C(C)Oc2ccc3ccccc3c2)o1` (stereo not drawn) has a growth inhibition of 8%. For `COc1cc(C(c2c(O)c3ccccc3oc2=O)c2c(C)n(C)n(-c3ccccc3)c2=O)ccc1O` (stereo not drawn), the growth inhibition was 82.9% (active). Molecule `Cc1nnc(SCC(=O)NC2CCCC2)s1` has a growth inhibition of -2.03%. In the case of `CC(C)(C)Cc1nnc(NC(=O)c2cc(-c3ccccc3)nc3ccccc23)s1`, the growth inhibition is reported as -17.6%. `CCC(C)Sc1ccc(C2N[C@@](C)(C(=O)OC)C3C(=O)N(C)C(=O)C23)cc1` (stereo partly drawn) showed a growth inhibition of 2.56%. Work on `CC(=NOCC(=O)OCC(=O)Nc1cc(S(C)(=O)=O)ccc1Cl)c1ccc2c(c1)OCO2` yielded a growth inhibition of 4.9%. For `CN(Cc1c(C(=O)NN=Cc2cccc(F)c2)nnn1-c1nonc1N)c1ccccc1`, the growth inhibition was 0.685%. With `O=[N+]([O-])c1c(NCCO)cc(Sc2nc3ccccc3s2)c2nonc12` the growth inhibition was 99.9% (active). `COc1ccc(C(C)=NNC(=O)c2cccc(S(=O)(=O)N3CCCC3)c2)c(O)c1` gave a growth inhibition of 4.49%. For `COc1c(N2CCN(C(=S)Nc3ccccc3F)C(C)C2)c(F)cc2c(=O)c(C(=O)O)cn(C3CC3)c12` (stereo not drawn), the growth inhibition was 100% (active). With `Cc1cccc(NC(=S)NN=C(c2ccccc2)C(C)C)c1` the growth inhibition was 36.3%. For `CCOc1cc(C=NNC(=O)C(O)(c2ccccc2)c2ccccc2)ccc1OC(=O)c1ccco1`, the growth inhibition was 0.814%. For `CCCCCCCCn1c2c(c(=N)c3c1CCC3)CCCC2`, the growth inhibition was 100% (active). With `COc1cc(NS(=O)(=O)c2ccc(NC(=O)c3ccc([N+](=O)[O-])cc3)cc2)ncn1` the growth inhibition was 2.78%. In the case of `CC(C)CCn1c(=O)c(C(=O)NN=Cc2cccc(F)c2)c(O)c2ccccc21`, the growth inhibition is reported as 99% (active). Work on `CC[C@@]12C(=O)N(c3cccc(F)c3)C(=O)N1C(c1ccc(Br)cc1)C1C(=O)N(C(C)(C)C)C(=O)C12` (stereo partly drawn) yielded a growth inhibition of -3.27%. `O=C(NC1CC(=NO)c2cc3c(cc21)OCO3)C(F)(F)F` (stereo not drawn) showed a growth inhibition of 3.72%. In the case of `O=C(Nc1nnc(-c2ccco2)o1)c1ccc(S(=O)(=O)N2CCOCC2)cc1`, the growth inhibition is reported as 11.9%. Work on `CCC1=C2CCC3C(=O)N(C)C(=O)C3C2[C@@]2(Cc3ccccc3)C(=NCCOC)OC(=O)N2C1=O` (stereo partly drawn) yielded a growth inhibition of -1.76%. For `Cc1ccc(-c2csc(-c3c[nH]c4ccccc34)n2)cc1`, the growth inhibition was 89.5% (active). In the case of `O=C(Nc1ccccc1)Oc1cccc2cccnc12`, the growth inhibition is reported as 99.7% (active). `CCOC(=O)N=C(NC(=O)Nc1ccc(C(=O)OCC)cc1)OC` showed a growth inhibition of 0.614%. In the case of `CCOC(=O)NN=Cc1ccc(C)o1`, the growth inhibition is reported as 3.13%. For `O=C(Nc1ccccc1)c1nnsc1S(=O)(=O)c1ccc(Cl)cc1`, the growth inhibition was 100% (active). In the case of `Cc1ccc(O)c(-c2cc(C(=O)Nc3c(C)n(C)n(-c4ccccc4)c3=O)[nH]n2)c1`, the growth inhibition is reported as 2.72%.
